Source: PubChem (Broad Institute)
Rows were chosen to be rich in hits. Some 3.2% of all compounds tested hit in one or more screens of this group.
ERAP1 inh – human ERAP1 aminopeptidase inhibitors, primary screen, biochemical, single point, plate reader; Endoplasmic reticulum aminopeptidase 1 (Homo sapiens), Q9NZ08; recombinant ERAP1, Leu-AMC fluorescence, 60 min; inhibition, % at 10.7 µM; hit rate 0.15% among 340,000;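 active means mean replicate inhibition of at least 30%, or all replicates individually reaching that 30% level; inactive means mean below 30% and not every replicate reaching it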
Target sequence (Q9NZ08 whole entry, looked up): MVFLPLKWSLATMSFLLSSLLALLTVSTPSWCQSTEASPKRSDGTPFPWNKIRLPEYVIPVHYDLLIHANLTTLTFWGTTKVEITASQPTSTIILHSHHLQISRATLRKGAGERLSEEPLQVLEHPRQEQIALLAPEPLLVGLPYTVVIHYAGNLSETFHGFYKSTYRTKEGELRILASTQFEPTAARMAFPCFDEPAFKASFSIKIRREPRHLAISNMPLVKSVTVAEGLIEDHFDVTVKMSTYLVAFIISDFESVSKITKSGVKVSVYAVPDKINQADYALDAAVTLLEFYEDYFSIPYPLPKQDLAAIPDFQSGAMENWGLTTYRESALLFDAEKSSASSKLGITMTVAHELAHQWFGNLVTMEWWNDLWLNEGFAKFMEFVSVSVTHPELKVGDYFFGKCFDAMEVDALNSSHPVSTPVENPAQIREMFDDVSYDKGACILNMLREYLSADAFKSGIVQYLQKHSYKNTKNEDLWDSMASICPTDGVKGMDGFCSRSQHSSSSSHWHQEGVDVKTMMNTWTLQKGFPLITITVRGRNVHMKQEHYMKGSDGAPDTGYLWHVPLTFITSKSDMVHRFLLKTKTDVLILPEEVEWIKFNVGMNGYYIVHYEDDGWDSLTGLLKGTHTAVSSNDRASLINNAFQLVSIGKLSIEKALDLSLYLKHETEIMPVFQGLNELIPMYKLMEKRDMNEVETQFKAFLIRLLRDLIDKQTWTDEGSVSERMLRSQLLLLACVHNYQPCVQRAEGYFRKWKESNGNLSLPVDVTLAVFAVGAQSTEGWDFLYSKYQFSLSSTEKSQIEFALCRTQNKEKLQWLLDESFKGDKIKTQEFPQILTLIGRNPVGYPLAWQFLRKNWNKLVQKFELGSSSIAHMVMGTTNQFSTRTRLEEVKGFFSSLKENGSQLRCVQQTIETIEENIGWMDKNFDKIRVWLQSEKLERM
rRNA inh HTS – reduced GFP signal of wild-type E. coli, primary screen, bacterial rRNA inhibitor project, GFP/RFP fluorescence, OD600, single point. hit rate 1.6% among 350,000. E. coli WT GFP vs humanized-ribosome RFP mutants, 24 h; active compounds read low; DMSO median 0, no signal -100. GFP signal change (wild-type ribosome), % (concentration not given with the values);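 active means significant combined selectivity score with lowered wild-type GFP, culture density cut under 30%, mutant RFP and density less affected; inactive means any of these conditions unmet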
PGC1a acetyl inh – inhibitors of PGC1a acetylation signal, primary screen, cell-based, U2OS, AlphaScreen, inhibitor mode; AlphaScreen anti-acetyl-lysine; with virally co-expressed GCN5 acetyltransferase; inhibition, % at 15.6 µM; hit rate 0.17% among 350,000; AID 651687, 2012;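 active means every replicate shows inhibition of at least 40%; inconclusive means mean inhibition at least 40% but some replicate below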
GSIS activator – GLuc luminescence reporter in INS-1E cells, primary screen for activators of glucose-dependent secretion of insulin | hit rate 0.61% among 370,000 | activation, % at 16.6 µM | INS-1E GLuc reporter insulin secretion, 2-3 h;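 active means lowest replicate activation of at least 40%, so every replicate reaches that level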
DENV2 CPE rescue – inhibitors of DENV2 cytopathic effect, primary screen, cell-based, plate reader, single concentration. DENV2-infected cells, cytopathic effect rescue. CPE inhibition, % at 9.99 µM. hit rate 1.7% among 350,000. AID 651640, 2012; in the data active means CPE inhibition above about 20%, passing the limit was not always enough; inconclusive means no clear call, values can overlap the other calls; tested in BHK-21 cells
CaV13 FRET inh – Disruptors of the CACNA1D IQ motif to Ca2+-dependent inactivation inhibitor domain association, primary screening, Förster resonance energy transfer in intact living …; HEK cells, CFP/YFP FRET ICDI-IQ, plate reader, 10 min; percent FRET-ratio fall versus neutral wells; inhibition, % at 12.3 µM; hit rate 0.098% among 340,000;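 active means mean replicate inhibition of at least 30% and at least 1% of replicates passing that level; inconclusive means only one of the two criteria is met; inactive means neither criterion is met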
HepG2 cytotox – cytotoxicity in HepG2 cells, dose response, cytotoxicity control, cell-based, CellTiter-Glo luminescence, cherry-pick, set 4 | shares compounds with rRNA inh HTS | HepG2 viability, ATP luminescence, 72 h | activity change, negative = cytotoxicity, unspecified at 26 µM | 30 tested, under 10 active;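 active means compounds whose fitted half-maximal signal-loss concentration is at most twice their highest valid dose; inconclusive means flat curve with 30 to 70% signal loss, or poor fit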
AID977621 – growth inhibition of wild-type GFP E. coli, dose response, H69 mutant RFP, cherry-pick; shares compounds with rRNA inh HTS; E. coli wild-type GFP strain growth, fluorescence, 24 h; activity change, negative = inhibition at 50 µM; 1,900 tested, under 10 active; AID 977621, 2014;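 active means Wild-type ribosome reporter drop at least double the humanized mutant ribosome reporter drop, growth loss under a set limit; inconclusive means no clear call, values can overlap the other calls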;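 further: wild-type GFP and H69 mutant RFP strains grown together 50/50 in each well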
AID977628 – E. coli growth inhibition, wild-type GFP versus h24 humanized RFP strain, dose response, h24 mutant RFP vs wild-type GFP, cherry-pick; shares compounds with rRNA inh HTS; 1,900 tested, under 10 active; E. coli WT GFP strain growth, fluorescence, 24 h; activity change, negative = inhibition at 50 µM;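 active means compound lowering the normal-ribosome reporter at least twice as much as the humanized-ribosome reporter, growth loss under a set limit; inconclusive means no clear call, values can overlap the other calls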;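 further: wild-type GFP and h24 humanized RFP strains co-cultured 1 to 1 per well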
Of the large screens only hits and unclear results are named; the others gave an inactive call (follow-up assays come after a bar, where shown).

c1ccc2c(c1)nc(N1CCCCCC1)c1ccccc12	rRNA inh HTS -30.6 (no result: PGC1a acetyl inh) | AID977621 inactive
Cc1ccc2c(c1C)OC(=O)CC2c1ccccc1 (stereo unspecified)	rRNA inh HTS -27 (no result: PGC1a acetyl inh) | AID977628 inconclusive
O=C(Nc1cccc(S(=O)(=O)N2CCOCC2)c1)c1cc2ccccc2o1	none (no result: ERAP1 inh)
COc1ccc(NC(=O)CSc2nnc(Cc3ccccc3)o2)c(OC)c1	rRNA inh HTS -24 | AID977621 inactive | AID977628 inactive
CS(=O)(=O)c1ccc(Cl)c(NC(=O)COC(=O)c2c(Cl)cccc2Cl)c1	rRNA inh HTS -26 | AID977621 inactive | AID977628 inactive
CCOC(=O)c1c(NC(=O)Cc2cccs2)sc(C)c1C	rRNA inh HTS -34 | HepG2 cytotox inactive
CC=Cc1ccc2n(c1=O)C[C@@H]1[C@@H](CO)[C@H](C(=O)NCc3ccccc3)[C@H]2N1Cc1ccccc1OC (mixture of isomers)	none (no result: CaV13 FRET inh)
Cc1noc(C)c1NC(=O)Nc1ccc2c(c1)C(=O)N([C@@H](C)CO)C[C@@H](C)[C@H](CN(C)S(=O)(=O)c1c(C)noc1C)OCCCC[C@@H](C)O2	none (no result: CaV13 FRET inh)
CCCCNc1ccc2c(c1)OC[C@@H](C)NS2(=O)=O	DENV2 CPE rescue inconclusive (no result: PGC1a acetyl inh)
Cc1cc(C)c(C#N)c(N2CCN(c3ccccc3)CC2)n1	rRNA inh HTS -26, PGC1a acetyl inh 49 | HepG2 cytotox inactive
O=S(=O)(Cc1ccccc1)N1CCCCN2[C@@H](CO)[C@@H](c3ccc(-c4cccnc4)cc3)[C@@H]2C1	rRNA inh HTS -28 (no result: CaV13 FRET inh) | AID977621 inactive | AID977628 inconclusive
Cc1cc(C)c(OCCNC(=O)c2ccccc2Sc2ccccc2C#N)c(C)c1	rRNA inh HTS -25 | HepG2 cytotox inactive
Cc1ccc(-c2nc3cc(N)ccc3o2)cc1	none (no result: ERAP1 inh, rRNA inh HTS, GSIS activator, DENV2 CPE rescue)
CC(=O)OCC(=O)[C@@]1(O)CC[C@H]2[C@@H]3CCC4=CC(=O)CC[C@]4(C)[C@H]3[C@@H](O)C[C@@]21C	none (no result: GSIS activator)
Cc1cccc(OCc2nnc(SCC(=O)Nc3ncc(C)s3)o2)c1	rRNA inh HTS -34.1 (no result: PGC1a acetyl inh) | AID977628 inactive
CC(C)C(=O)Nc1ccc2c(c1)C(=O)N(C)[C@@H]1CC[C@H](CC(=O)Nc3ccccc3)O[C@H]1CO2	none (no result: CaV13 FRET inh)
O=C1N[C@@H](Cc2ccccc2)COC(=O)[C@H](Cc2ccc(F)cc2)C/C=C\C[C@H]1CC(=O)N(CCO)Cc1ccccc1	rRNA inh HTS -18.8, DENV2 CPE rescue inconclusive (no result: ERAP1 inh) | AID977628 inconclusive
CCOc1ccc(N(C)S(=O)(=O)c2ccc3[nH]cc(C(=O)NCCCOC)c(=O)c3c2)cc1	none
CC(C)NC(=O)N(C)C[C@H]1Oc2ncc(C#Cc3ccc(F)cc3)cc2C(=O)N([C@H](C)CO)C[C@@H]1C	none (no result: CaV13 FRET inh)
CC1(CCC(=O)N2CCCC(N3CCN(c4ccc(F)cc4)CC3)C2)CC1 (stereo unspecified)	rRNA inh HTS -25 | AID977621 inactive | AID977628 inconclusive
CC1(C(=O)NS(=O)(=O)c2cccs2)CCN1C(=O)C1(c2ccc(Cl)cc2)CCC1 (stereo unspecified)	rRNA inh HTS -32.5 | AID977621 inactive
CN1C[C@@H]2[C@H](c3ccccc31)[C@@H](CO)N2C(=O)CN1CCOCC1	none (no result: ERAP1 inh, CaV13 FRET inh)
